Measured values from PubChem BioAssay AID1159580 (chemical genetic matrix, 2015).
Among all 5,500 compounds or so, about 2,000 (36%) were called active. About 18% were inconclusive and are not listed. No stated cut-off is given here; in the data, active means normalized growth mostly below about 0.91 (no sharp cut-off); inconclusive means no clear call, values can overlap the other calls; inactive means mostly above about 0.92. This is one part of the list.

Assay: chemical genetic growth profiling, strain panel (AID 1159580);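 further: tested at 20 µM; growth read once vehicle control cultures reached saturation at 30 °C; 1 = growth at the plate median or of vehicle wells; lower values mean less growth of the strain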
Conditions: growth OD

Measured: normalized growth

CC(NCCc1ccc(O)cc1)C(O)c1ccc(O)cc1 (centres undefined)
inactive: S. cerevisiae deletion strains, locus YJR043C, strain POL32, active compounds read low 0.992 | S. cerevisiae deletion strains, locus YJR066W, strain TOR1, active compounds read low 0.948 | S. cerevisiae deletion strains, locus YKL009W, strain mrt4, active compounds read low 0.977 | S. cerevisiae deletion strains, locus YKL068W, active compounds read low 0.985 | S. cerevisiae deletion strains, locus YKL085W, strain MDH1 (second series), active compounds read low 0.984 | S. cerevisiae deletion strains, locus YKL085W, strain MDH1, active compounds read low 0.984 | S. cerevisiae deletion strains, locus YKL160W, strain elf1, active compounds read low 0.966 | S. cerevisiae deletion strains, locus YKL190W, strain CNB1, active compounds read low 0.998 | S. cerevisiae deletion strains, locus YKR001C, strain vps1, active compounds read low 0.987 | S. cerevisiae deletion strains, locus YKR026C, strain gcn3, active compounds read low 0.985 | S. cerevisiae deletion strains, locus YKR091W, strain srl3, active compounds read low 0.985 | S. cerevisiae deletion strains, locus YLL001W, strain dnm1, active compounds read low 0.981 | S. cerevisiae deletion strains, locus YLL026W, active compounds read low 0.999 | S. cerevisiae deletion strains, locus YLL041C, strain sdh2, active compounds read low 0.983 | S. cerevisiae deletion strains, locus YLR027C, strain aat2, active compounds read low 0.983 | S. cerevisiae deletion strains, locus YLR039C, strain RIC1, active compounds read low 1.02 | S. cerevisiae deletion strains, locus YLR058C, strain SHM2, active compounds read low 0.988 | S. cerevisiae deletion strains, locus YLR102C, strain apc9, active compounds read low 0.98 | S. cerevisiae deletion strains, locus YLR113W, strain HOG1, active compounds read low 1.01 | S. cerevisiae deletion strains, locus YLR221C, strain rsa3, active compounds read low 1.03 | S. cerevisiae deletion strains, locus YLR258W, strain gsy2, active compounds read low 0.954 | S. cerevisiae deletion strains, locus YLR262C, strain YPT6 (second series), active compounds read low 0.993 | S. cerevisiae deletion strains, locus YLR262C, strain YPT6, active compounds read low 0.977 | S. cerevisiae deletion strains, locus YLR268W, strain sec22, active compounds read low 0.975 | S. cerevisiae deletion strains, locus YLR320W, strain mms22, active compounds read low 0.987 | S. cerevisiae deletion strains, locus YLR330W, strain CHS5, active compounds read low 0.987 | S. cerevisiae deletion strains, locus YLR342W, strain FKS1 (second series), active compounds read low 0.984 | S. cerevisiae deletion strains, locus YLR342W, strain FKS1, active compounds read low 0.974 | S. cerevisiae deletion strains, locus YLR357W, strain rsc2, active compounds read low 0.916 | S. cerevisiae deletion strains, locus YLR370C, strain arc18, active compounds read low 0.95 | S. cerevisiae deletion strains, locus YLR371W, strain rom2, active compounds read low 0.975 | S. cerevisiae deletion strains, locus YLR384C, strain iki3, active compounds read low 0.975 | S. cerevisiae deletion strains, locus YLR418C, strain cdc73, active compounds read low 0.969 | S. cerevisiae deletion strains, locus YML016C, strain PPZ1, active compounds read low 0.986 | S. cerevisiae deletion strains, locus YML032C, strain rad52, active compounds read low 0.976 | S. cerevisiae deletion strains, locus YML120C, strain ndi1, active compounds read low 1.02 | S. cerevisiae deletion strains, locus YML124C, strain tub3, active compounds read low 0.99 | S. cerevisiae deletion strains, locus YMR058W, strain fet3, active compounds read low 0.988 | S. cerevisiae deletion strains, locus YMR078C, strain ctf18, active compounds read low 0.986 | S. cerevisiae deletion strains, locus YMR125W, strain sto1, active compounds read low 0.98 | S. cerevisiae deletion strains, locus YMR129W, active compounds read low 1.01 | S. cerevisiae deletion strains, locus YMR205C, strain PFK2, active compounds read low 1 | S. cerevisiae deletion strains, locus YMR223W, strain ubp8, active compounds read low 0.976 | S. cerevisiae deletion strains, locus YMR231W, strain pep5, active compounds read low 0.997 | S. cerevisiae deletion strains, locus YMR307W, strain GAS1, active compounds read low 0.891 | S. cerevisiae deletion strains, locus YNL067W, strain RPL9B, active compounds read low 1.01 | S. cerevisiae deletion strains, locus YNL071W, strain lat1, active compounds read low 0.993 | S. cerevisiae deletion strains, locus YNL128W, strain TEP1, active compounds read low 0.962 | S. cerevisiae deletion strains, locus YNL183C, strain NPR1, active compounds read low 0.959 | S. cerevisiae deletion strains, locus YNL209W, strain ssb2, active compounds read low 0.961 | S. cerevisiae deletion strains, locus YNL233W, strain BNI4, active compounds read low 1 | S. cerevisiae deletion strains, locus YNL248C, strain rpa49, active compounds read low 0.921 | S. cerevisiae deletion strains, locus YNL250W, strain rad50, active compounds read low 0.974 | S. cerevisiae deletion strains, locus YNL271C, strain bni1, active compounds read low 0.973 | S. cerevisiae deletion strains, locus YNL298W, strain CLA4, active compounds read low 0.981 | S. cerevisiae deletion strains, locus YNL307C, strain MCK1, active compounds read low 0.987 | S. cerevisiae deletion strains, locus YNL322C, strain KRE1 (second series), active compounds read low 0.985 | S. cerevisiae deletion strains, locus YNR049C, strain mso1, active compounds read low 0.977 | S. cerevisiae deletion strains, locus YNR052C, strain pop2, active compounds read low 0.985 | S. cerevisiae deletion strains, locus YOL006C, strain TOP1, active compounds read low 1.02 | S. cerevisiae deletion strains, locus YOL012C, strain htz1 0.994 | S. cerevisiae deletion strains, locus YOL147C, strain pex11, active compounds read low 0.983 | S. cerevisiae deletion strains, locus YOR001W, strain rrp6, active compounds read low 1.03 | S. cerevisiae deletion strains, locus YOR061W, strain CKA2, active compounds read low 0.984 | S. cerevisiae deletion strains, locus YOR069W, strain VPS5, active compounds read low 0.99 | S. cerevisiae deletion strains, locus YOR070C, strain gyp1, active compounds read low 0.976 | S. cerevisiae deletion strains, locus YOR080W, strain dia2, active compounds read low 0.977 | S. cerevisiae deletion strains, locus YOR083W, strain WHI5, active compounds read low 0.935 | S. cerevisiae deletion strains, locus YOR106W, strain vam3, active compounds read low 0.99 | S. cerevisiae deletion strains, locus YOR136W, strain idh2, active compounds read low 0.993 | S. cerevisiae deletion strains, locus YOR144C, strain elg1, active compounds read low 0.987 | S. cerevisiae deletion strains, locus YOR184W, strain ser1, active compounds read low 0.978 | S. cerevisiae deletion strains, locus YOR231W, strain MKK1, active compounds read low 1 | S. cerevisiae deletion strains, locus YOR265W, strain rbl2, active compounds read low 0.985 | S. cerevisiae deletion strains, locus YOR270C, strain vph1, active compounds read low 1.01 | S. cerevisiae deletion strains, locus YOR290C, strain snf2, active compounds read low 0.912 | S. cerevisiae deletion strains, locus YOR316C, strain cot1, active compounds read low 0.984 | S. cerevisiae deletion strains, locus YPL051W, strain arl3, active compounds read low 0.978 | S. cerevisiae deletion strains, locus YPL078C, strain atp4, active compounds read low 0.946 | S. cerevisiae deletion strains, locus YPL106C, strain sse1, active compounds read low 0.969 | S. cerevisiae deletion strains, locus YPL240C, strain hsp82, active compounds read low 0.995 | S. cerevisiae deletion strains, locus YPL241C, strain CIN2, active compounds read low 0.992 | S. cerevisiae deletion strains, locus YPL256C, strain CLN2, active compounds read low 1.01 | S. cerevisiae deletion strains, locus YPR119W, strain clb2, active compounds read low 0.986 | S. cerevisiae deletion strains, locus YPR141C, strain kar3, active compounds read low 0.969 | S. cerevisiae deletion strains, locus YPR163C, strain tif3, active compounds read low 0.982 | S. cerevisiae deletion strains, locus YPR167C, strain met16, active compounds read low 0.972 | S. cerevisiae deletion strains, strain wtn01, active compounds read low 0.976 | S. cerevisiae strains, strain wild type, active compounds read low 0.989
